# Source: PubChem BioAssay
# PLK1 PBD inh – qHTS for Inhibitors of PLK1-PDB (polo-like kinase 1 - polo-box domain): Primary Screen; Serine/threonine-protein kinase PLK1 (Homo sapiens), P53350; Plk1 PBD binding of FITC phosphopeptide, fluorescence polarization; Potency, µM, inactives show max response, negative = inhibition, most hits filed as inhibitors; hit rate 2.8% among 360,000; AID 720504, 2013; further: potency means the concentration at half of the fitted maximal effect; series mostly up to about 57 µM; on the % scale 0 is the no-effect control and ±100 the full control effect; nearly all actives have a fitted effect of over 65% in size
# CBFb-RUNX1 inh – qHTS Assay for Compounds Blocking the Interaction Between CBF-beta and RUNX1 for the Treatment of Acute Myeloid Leukemia | Runt-related transcription factor 1 (Homo sapiens) + Core-binding factor subunit beta … | AlphaScreen CBFb-His/RUNX1-biotin binding, biochemical | Potency, µM (top dose mostly 59.8 µM), for inactives: at the highest dose activity, negative = inhibition, most hits filed as inhibitors | 230,000 tested, under 10 active | AID 1477, 2009; further: % of control where 0% means no effect
#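 Interaction loss through any mechanism counts as activity. Pre-formed complex of His-CBF-beta and biotin-RUNX1 (30 nM apiece) is incubated with compound 15 min, then with 50 ng nickel and 50 ng streptavidin beads for 90 min before AlphaScreen detection.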
# MBNL1-CUG inh – qHTS Assay for Inhibitors of MBNL1-poly(CUG) RNA binding; Muscleblind-like protein 1 (Homo sapiens), Q9NR56; TR-FRET MBNL1-His/biotin-(CUG)12 binding, 665/545 ratio; Potency, µM (doses to about 57.5 µM), without a hit: top-dose activity change, negative = inhibition, hits mostly inhibitors; hit rate 0.036% among 280,000; AID 2675, 2010; active means well fitted inhibition curve with a large enough effect in the signal ratio, with a control signal flat, not every such curve was filed as active; inconclusive means small, poorly fitted or top-dose-only effect, or effect the other way, or a change in a side signal; inactive means no such curve, though single readings can be large or run the other way; the % refers to the signal ratio; further: potency means the concentration at half of the fitted maximal effect; on the % scale 0 is the no-effect control and ±100 the full control effect
#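 His-tagged MBNL1 binding to biotinylated (CUG)12 RNA was measured by TR-FRET using terbium anti-His antibody (0.055 ng/ul final) and streptavidin-XL665 (5 nM final). Compounds were titrated 92 nM to 58 uM; 60 min at room temperature.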
# hERG WT inh – qHTS for Inhibitors of KCHN2 3.1: Wildtype qHTS; Voltage-gated inwardly rectifying potassium channel KCNH2 (Homo sapiens), Q12809; U2OS, BacMam KCNH2, thallium flux FluxOr; hits give low values; activity change, % at 1.84 µM; hit rate 0.37% among 340,000;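 active means maximum activity change below -70%; inconclusive means maximum activity change between -70% and -50%; inactive means maximum activity change above -50%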; further: on the % scale 0 is the no-effect control and ±100 the full control effect
#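 U2OS cells transduced with wild-type KCNH2 virus are loaded with FluxOr dye for 45 min, and thallium flux is measured in kinetic reads before and after stimulation buffer. Rate constants are normalized to DMSO controls.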
# KCNH2 3.1 block – qHTS for Inhibitors of KCHN2 3.1: Mutant qHTS; U2OS KCNH2 3.1, thallium flux FluxOr; hits give low values; activity change, % (tested at about 1.8 µM); hit rate 0.95% among 340,000; AID 720553, 2013;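 active means maximum activity change below -70%; inconclusive means maximum activity change from -70% to -50%; inactive means maximum activity change above -50%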;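 further: thallium influx rate constant from kinetic fluorescence after stimulation buffer; on the % scale 0 is the no-effect control and ±100 the full control effect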
#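 Thallium flux via FluxOr fluorescence (Red40 quencher, 45 min loading) in U2OS cells virally expressing the KCNH2 3.1 isoform (1.77 x 10^8 /mL virus, overnight at 37 C). Rate constants from 2-min kinetic reads post-stimulation, normalised to positive and negative controls.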
# VDR inh – Inhibitors of the vitamin D receptor (VDR): qHTS; Potency, µM, without a hit: max response, negative = inhibition, hits mostly inhibitors; VDR-SRC2-3 peptide fluorescence polarization, 2 h; hit rate 0.93% among 400,000; Vitamin D3 receptor (Homo sapiens), P11473; AID 504847, 2011; further: potency means the concentration at half of the fitted maximal effect; on the % scale 0 is the no-effect control and ±100 the full control effect
# Target sequence (P11473 whole entry, looked up): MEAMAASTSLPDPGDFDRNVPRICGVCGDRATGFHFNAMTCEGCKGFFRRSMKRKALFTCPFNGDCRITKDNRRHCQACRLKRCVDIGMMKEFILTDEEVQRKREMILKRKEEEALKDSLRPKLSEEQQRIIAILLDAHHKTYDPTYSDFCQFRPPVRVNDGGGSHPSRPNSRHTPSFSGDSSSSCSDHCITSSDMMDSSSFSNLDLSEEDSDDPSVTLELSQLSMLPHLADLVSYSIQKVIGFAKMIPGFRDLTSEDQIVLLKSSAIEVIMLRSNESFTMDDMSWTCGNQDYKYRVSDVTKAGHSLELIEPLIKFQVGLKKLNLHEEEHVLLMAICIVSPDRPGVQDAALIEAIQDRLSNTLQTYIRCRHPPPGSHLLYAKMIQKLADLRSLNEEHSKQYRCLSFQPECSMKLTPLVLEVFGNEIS
#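 Measured by FP: displacement of SRC2-3 coactivator peptide from VDR by library compounds, following a two-hour ambient incubation.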
# The depositor's hits bear a star; ? = inconclusive; nt = no result given. Shown are actives, neighbours in structure and some others; about 3.8% of the full set was active somewhere. Unless noted, the call rests on the fitted dose curve; in most records, active means well fitted curve in the direction sought with a large enough effect; inconclusive means small, poorly fitted or top-dose-only effect, or another doubt; inactive means no such curve, though single readings can be large; an effect the other way counts as inactive or inconclusive.
SMILES,PLK1 PBD inh,CBFb-RUNX1 inh,MBNL1-CUG inh,hERG WT inh,KCNH2 3.1 block,VDR inh
COc1cccc(NC(=O)c2nc(SC)ncc2Cl)c1,-4%,nt,4%,2,-2,2%
CCCCn1c(N)c(Sc2ccccc2[N+](=O)[O-])c(=O)[nH]c1=O,3%,nt,?,10,20,-4%
Cc1ccc(NC(=O)c2nc(S(=O)(=O)Cc3ccc(F)cc3)ncc2Cl)cc1C,nt,nt,nt,nt,nt,-30%
CCOC(=O)c1cc([N+](=O)[O-])c([N+](=O)[O-])cc1NC(C)=O,8.4µM*,2%,?,-4,-8,?
CC(C)c1ccc(C(=O)CSc2ncn[nH]2)cc1,30µM*,3%,-2%,9,9,79µM*
CCOc1ccc(Cl)cc1CNc1nnnn1C,-29%,-2%,-3%,nt,7,-4%
CSc1ccc(C2CC(=O)Nc3c2c(=O)n(C)c(=O)n3C)cc1 (stereo unspecified),27µM*,6%,1%,-6,10,?
CCSc1nnc(NC(=O)CSc2nccn2-c2cccc(C)c2C)s1,3.8µM*,-13%,-3%,-1,-15,?
CCOC(=O)C(CC)/C(C)=N/NC(=O)c1ccccc1[N+](=O)[O-] (stereo unspecified),-7%,4%,-3%,-5,14,-8%
CCOc1ccccc1/C=N/n1c(C2CCCCC2)n[nH]c1=S,?,nt,-4%,5,2,-14%
CC(C)(C)c1ccc(NC(=O)Nc2ccc(F)cc2)cc1,27µM*,7%,-3%,-4,7,0%
CCOc1ccc(-n2c(N)c(C(=O)NCc3cccnc3)sc2=S)cc1,27µM*,-8%,?,-13,-7,-25%
COc1ccccc1N1CCN(c2ncnc3c2cnn3-c2cc(Cl)ccc2C)CC1,nt,nt,nt,nt,nt,7%
COc1cccc(C(=O)NC2CCN(CC(=O)Nc3nccs3)CC2)c1,24µM*,-4%,-4%,-4,-6,-4%
Cc1ccc(-n2c(C)nn(Cc3ccc([N+](=O)[O-])cc3)c2=O)cc1,-3%,4%,25%,18,14,-14%
Cc1cccc(C)c1-n1nnnc1S(=O)(=O)Cc1ccccc1Cl,-11%,?,8%,-8,-94*,4%
CCn1c(=O)c(=O)[nH]c2cc(C(=O)NCC3CCCCC3)ccc21,2%,0%,nt,-3,-20,-19%
CCOC(=O)c1c(C)[nH]c(C)c1S(=O)(=O)N1CCCC(C(=O)N2CCN(c3ccc(Cl)cc3)CC2)C1 (stereo unspecified),nt,nt,nt,nt,nt,12%
C[C@@H](NCCCc1cccc(C(F)(F)F)c1)c1cccc2ccccc12,nt,nt,nt,nt,nt,2%
COc1ccc(C2Nc3ccccc3C(=O)N2c2ccc(F)cc2)cc1COc1ccc(NC(C)=O)cc1 (stereo unspecified),nt,nt,nt,nt,nt,0%
CC(C)CCNC(=O)NC(=O)COC(=O)/C=C/c1cc(Br)ccc1F,15µM*,2%,-9%,0,-15,?
O=C(NCc1ccccc1F)C12CC3CC(CC(C3)C1)C2,-16%,nt,nt,-5,4,-13%
CC1CCc2nn(CC(=O)NCc3ccc(F)cc3)cc2C1 (stereo unspecified),?,7%,4%,-4,2,-14%
Nc1nc(=S)ss1,24µM*,nt,nt,1,-27,?
COc1ccc2c(c1)-c1ccccc1S(=O)(=O)N2C(C)=O,27µM*,-4%,7%,-20,3,-2%
SMILES,PLK1 PBD inh,CBFb-RUNX1 inh,MBNL1-CUG inh,hERG WT inh,KCNH2 3.1 block,VDR inh
CC1(C)CCC(=O)c2ccccc21,-7%,nt,nt,4,17,-18%
NCC(O)COCCC12CC3CC(CC(C3)C1)C2 (stereo unspecified),-4%,10%,-2%,-1,-3,-8%
NC(=O)c1cc(S(=O)(=O)N2CCOCC2)ccc1Sc1ccccc1N,15µM*,nt,nt,-8,5,-18%
CCSc1nnc2c(n1)OC(CC)N(C(C)=O)c1ccccc1-2 (stereo unspecified),nt,nt,nt,nt,nt,11%
CCOC(=O)c1ccc(Cl)c(S(=O)(=O)N2CCCC2)c1,21µM*,11%,1%,5,23,-20%
CCOc1ccc2nc(N3CCN(C(=O)c4ccco4)CC3)sc2c1,nt,nt,nt,nt,nt,-4%
COc1cc(OC)c(C2CC(=O)N3CN(C)CSC3=C2C#N)cc1OC (stereo unspecified),15µM*,-10%,15%,-7,27,?
Cc1onc(-c2ccccc2)c1C(=O)Nc1sc2c(c1C#N)CCC(C)C2 (stereo unspecified),-6%,5%,10%,6,0,3%
COc1cc2c3nnc(-c4ccccc4)c-3cn(Cc3ccccc3F)c2cc1OC,21µM*,5%,55%,-15,-20,11%
CCCOc1ccc(Nc2nc(SC)ncc2C(=O)OCC)cc1,nt,nt,nt,nt,nt,11%
Cc1cc(O)c(C(C)C)cc1N=Cc1cc([N+](=O)[O-])ccc1O,-17%,9%,12%,nt,23,?
Cc1ccccc1Oc1nc2c(C)cccn2c(=O)c1/C=C(\C#N)C(=O)NC1CCS(=O)(=O)C1 (stereo unspecified),-11%,-1%,nt,5,-3,40µM*
COc1ccc(S(=O)(=O)Nc2ccc(Oc3ncccn3)c(Cl)c2)cc1,5.3µM*,6%,-2%,26,15,-23%
